Targets with a hit are over-represented here; the source holds about 8,800 in all. About 0.5% of all pairs of compound and target were hits.
Tests used:
Test in all cases: log2 fold change, soluble protein after heating vs DMSO (PISA); higher = thermal stabilisation; K562 lysate, 10 uM; active = over 0.2 and 3.5 SD of the protein, either way, in both replicates (recomputed)
[1] = compound: C1=CC=C(C=C1)[C@H](COC2=CC3=C(C=C2)NC(=O)N3)NC(=O)C4=CC=CN(C4=O)CC5=CC(=C(C=C5)F)F
Outline: (§1)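 K562 pellets were dounce-homogenised in PBS pH 7.4 containing 1 mM MgCl2, and the crude extract, at 1 mg/mL protein, was exposed to 10 μM compound for 30 min. Aliquots were heated for 3 min across 48°C-58°C, pooled, brought to 0.5% NP-40 at 4°C and spun at 21,000xg for 90 min, with the supernatant taken as soluble protein. TMTpro 16plex LC-MS/MS with equalised channel sums quantified that protein. Values are log-two fold changes in thermal stability relative to solvent controls, taken from duplicates.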

[2] = compound: CC1=C(SC2=C1C(=N[C@H](C3=NN=C(N32)C)CC(=O)N)C4=CC=C(C=C4)Cl)C
Outline: as §1

[3] = compound: CC1=C2C(=CC=C1)N=C(N(C2=O)C3=CC=CC=C3C)CN4C=NC5=C(N=CN=C54)N
Outline: as §1

[4] = compound: Cc1sc2c(c1C)C(c1ccc(Cl)cc1)=N[C@@H](CC(=O)OC(C)(C)C)c1nnc(C)n1-2
Outline: as §1

[5] = compound: c1ccc([C@@H]2C[C@H]2NC2CCNCC2)cc1
Outline: as §1

Measured: log2 fold change

GSE1 (UniProt Q14687)
inactive: [1] -0.031 | [2] 0.005 | [3] -0.002 | [4] -0.015 | [5] 0.184

GOLGA1 (UniProt Q92805)
Chain of UniProt Q92805 (Q92805 whole entry, looked up): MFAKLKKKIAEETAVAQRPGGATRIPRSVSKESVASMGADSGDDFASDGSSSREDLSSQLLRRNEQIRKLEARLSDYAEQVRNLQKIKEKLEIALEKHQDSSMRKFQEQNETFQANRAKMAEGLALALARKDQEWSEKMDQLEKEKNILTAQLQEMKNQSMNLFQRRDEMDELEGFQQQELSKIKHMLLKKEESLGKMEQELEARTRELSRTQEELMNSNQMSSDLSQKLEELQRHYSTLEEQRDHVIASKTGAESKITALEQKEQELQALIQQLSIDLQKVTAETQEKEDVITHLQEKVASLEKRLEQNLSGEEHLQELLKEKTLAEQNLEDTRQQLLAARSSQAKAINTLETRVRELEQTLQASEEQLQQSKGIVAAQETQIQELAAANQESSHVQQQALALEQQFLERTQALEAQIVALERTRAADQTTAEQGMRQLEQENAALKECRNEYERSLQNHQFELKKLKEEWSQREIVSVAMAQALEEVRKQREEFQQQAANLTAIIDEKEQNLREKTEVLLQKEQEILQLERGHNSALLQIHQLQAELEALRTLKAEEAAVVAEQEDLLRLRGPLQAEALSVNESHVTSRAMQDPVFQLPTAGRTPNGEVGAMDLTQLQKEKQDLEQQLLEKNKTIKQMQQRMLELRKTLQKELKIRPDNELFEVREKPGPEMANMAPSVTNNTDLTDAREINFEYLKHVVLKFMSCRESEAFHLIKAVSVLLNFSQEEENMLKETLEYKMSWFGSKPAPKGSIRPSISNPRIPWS
inactive: [1] -0.042 | [2] 0.045 | [3] 0.026 | [4] -0.057 | [5] 0.009

ICAM2 (UniProt P13598)
Chain of UniProt P13598 (P13598 whole entry, looked up): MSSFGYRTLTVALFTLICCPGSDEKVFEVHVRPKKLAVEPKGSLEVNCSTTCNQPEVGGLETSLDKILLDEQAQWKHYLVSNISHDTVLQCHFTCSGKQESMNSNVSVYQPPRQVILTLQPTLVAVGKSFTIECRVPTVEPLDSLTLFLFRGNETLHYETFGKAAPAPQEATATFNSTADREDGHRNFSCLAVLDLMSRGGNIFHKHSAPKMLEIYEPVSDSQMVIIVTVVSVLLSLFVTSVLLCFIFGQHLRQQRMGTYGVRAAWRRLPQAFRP
inactive: [1] 0.03 | [2] -0.025 | [3] -0.006 | [4] -0.022 | [5] 0.084

HSPA8 (UniProt E9PN89)
inactive: [1] 0.003 | [2] 0.044 | [4] -0.219 | [5] -0.393

JAK3 (UniProt P52333)
Chain of UniProt P52333 (P52333 whole entry, looked up): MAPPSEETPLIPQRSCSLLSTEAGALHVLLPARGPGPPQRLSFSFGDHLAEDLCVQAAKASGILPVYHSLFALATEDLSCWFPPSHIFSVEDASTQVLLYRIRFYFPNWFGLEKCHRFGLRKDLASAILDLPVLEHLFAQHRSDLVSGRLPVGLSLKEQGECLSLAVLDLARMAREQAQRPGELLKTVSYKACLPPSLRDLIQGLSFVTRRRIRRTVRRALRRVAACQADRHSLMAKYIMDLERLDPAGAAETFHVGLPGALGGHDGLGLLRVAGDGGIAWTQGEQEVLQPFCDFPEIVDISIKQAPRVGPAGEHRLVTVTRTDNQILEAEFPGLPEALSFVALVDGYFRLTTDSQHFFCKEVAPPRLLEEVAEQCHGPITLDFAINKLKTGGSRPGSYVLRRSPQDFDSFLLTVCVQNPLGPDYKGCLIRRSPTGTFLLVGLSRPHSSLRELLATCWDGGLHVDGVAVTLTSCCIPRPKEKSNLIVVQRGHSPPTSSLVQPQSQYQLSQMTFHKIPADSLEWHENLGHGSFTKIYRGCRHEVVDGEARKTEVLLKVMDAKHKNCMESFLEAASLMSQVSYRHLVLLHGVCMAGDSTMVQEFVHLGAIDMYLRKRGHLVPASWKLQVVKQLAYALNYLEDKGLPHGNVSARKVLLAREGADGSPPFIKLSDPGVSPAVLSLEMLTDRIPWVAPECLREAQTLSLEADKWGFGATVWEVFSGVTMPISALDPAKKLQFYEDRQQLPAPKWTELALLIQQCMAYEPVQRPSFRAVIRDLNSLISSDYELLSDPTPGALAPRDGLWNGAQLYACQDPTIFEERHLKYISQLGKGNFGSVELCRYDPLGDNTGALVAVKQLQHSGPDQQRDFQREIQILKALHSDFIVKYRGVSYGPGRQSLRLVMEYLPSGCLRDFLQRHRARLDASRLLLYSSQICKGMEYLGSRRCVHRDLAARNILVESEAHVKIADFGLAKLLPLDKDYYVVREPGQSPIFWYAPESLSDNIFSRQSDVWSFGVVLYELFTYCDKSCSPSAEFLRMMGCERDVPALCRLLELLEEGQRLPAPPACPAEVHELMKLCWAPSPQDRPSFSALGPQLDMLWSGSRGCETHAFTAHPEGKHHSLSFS
inactive: [1] 0.031 | [2] -0.051 | [3] -0.129 | [5] 0.254

HNRNPLL (UniProt Q8WVV9)
Chain of UniProt Q8WVV9 (Q8WVV9 whole entry, looked up): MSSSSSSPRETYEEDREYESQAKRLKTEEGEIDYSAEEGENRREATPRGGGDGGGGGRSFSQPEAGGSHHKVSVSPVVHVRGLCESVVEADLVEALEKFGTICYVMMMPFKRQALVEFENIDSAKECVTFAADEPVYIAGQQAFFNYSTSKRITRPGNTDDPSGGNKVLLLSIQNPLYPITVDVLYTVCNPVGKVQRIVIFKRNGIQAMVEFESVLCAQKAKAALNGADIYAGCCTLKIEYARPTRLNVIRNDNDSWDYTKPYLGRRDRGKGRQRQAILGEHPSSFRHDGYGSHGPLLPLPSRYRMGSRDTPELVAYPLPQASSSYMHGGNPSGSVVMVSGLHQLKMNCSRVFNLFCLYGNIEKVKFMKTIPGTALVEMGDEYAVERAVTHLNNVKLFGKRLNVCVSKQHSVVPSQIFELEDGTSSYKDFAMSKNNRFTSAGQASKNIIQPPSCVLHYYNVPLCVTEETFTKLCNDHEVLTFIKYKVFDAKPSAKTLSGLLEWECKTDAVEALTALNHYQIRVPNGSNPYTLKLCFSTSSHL
inactive: [1] 0.018 | [2] 0.028 | [3] 0.007 | [4] 0.022 | [5] 0.036

HAUS5 (UniProt O94927)
Chain of UniProt O94927 (O94927 whole entry, looked up): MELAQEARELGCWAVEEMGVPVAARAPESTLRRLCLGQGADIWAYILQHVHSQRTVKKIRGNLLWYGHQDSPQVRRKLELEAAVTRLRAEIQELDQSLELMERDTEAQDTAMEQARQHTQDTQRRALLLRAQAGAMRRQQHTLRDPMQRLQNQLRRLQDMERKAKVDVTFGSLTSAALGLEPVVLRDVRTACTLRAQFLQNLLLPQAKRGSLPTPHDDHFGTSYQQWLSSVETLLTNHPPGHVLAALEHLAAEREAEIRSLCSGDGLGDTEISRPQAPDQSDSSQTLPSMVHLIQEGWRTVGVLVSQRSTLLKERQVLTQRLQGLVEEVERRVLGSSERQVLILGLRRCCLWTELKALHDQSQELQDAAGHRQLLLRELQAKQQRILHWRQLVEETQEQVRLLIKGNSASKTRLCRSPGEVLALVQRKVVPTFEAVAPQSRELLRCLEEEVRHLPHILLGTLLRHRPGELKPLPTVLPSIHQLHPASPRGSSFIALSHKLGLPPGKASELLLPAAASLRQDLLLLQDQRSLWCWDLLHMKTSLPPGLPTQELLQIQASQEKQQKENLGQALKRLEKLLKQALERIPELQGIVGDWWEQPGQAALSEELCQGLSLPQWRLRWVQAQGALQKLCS
inactive: [1] 0.043 | [2] 0.02 | [3] 0.003 | [4] -0.055 | [5] 0.089

ITGB1BP2 (UniProt Q9UKP3)
Chain of UniProt Q9UKP3 (Q9UKP3 whole entry, looked up): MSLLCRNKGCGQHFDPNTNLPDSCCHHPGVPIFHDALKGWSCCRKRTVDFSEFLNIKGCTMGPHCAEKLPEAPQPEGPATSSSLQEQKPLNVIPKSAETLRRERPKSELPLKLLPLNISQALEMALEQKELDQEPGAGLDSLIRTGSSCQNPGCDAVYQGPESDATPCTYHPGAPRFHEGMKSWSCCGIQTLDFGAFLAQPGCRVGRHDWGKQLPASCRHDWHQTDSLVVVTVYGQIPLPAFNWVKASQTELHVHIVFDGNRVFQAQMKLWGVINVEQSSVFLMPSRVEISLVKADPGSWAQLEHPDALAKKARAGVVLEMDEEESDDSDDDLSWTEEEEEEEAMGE
inactive: [3] 0.116 | [4] 0.083 | [5] -0.029

GMIP (UniProt Q9P107)
Chain of UniProt Q9P107 (Q9P107 whole entry, looked up): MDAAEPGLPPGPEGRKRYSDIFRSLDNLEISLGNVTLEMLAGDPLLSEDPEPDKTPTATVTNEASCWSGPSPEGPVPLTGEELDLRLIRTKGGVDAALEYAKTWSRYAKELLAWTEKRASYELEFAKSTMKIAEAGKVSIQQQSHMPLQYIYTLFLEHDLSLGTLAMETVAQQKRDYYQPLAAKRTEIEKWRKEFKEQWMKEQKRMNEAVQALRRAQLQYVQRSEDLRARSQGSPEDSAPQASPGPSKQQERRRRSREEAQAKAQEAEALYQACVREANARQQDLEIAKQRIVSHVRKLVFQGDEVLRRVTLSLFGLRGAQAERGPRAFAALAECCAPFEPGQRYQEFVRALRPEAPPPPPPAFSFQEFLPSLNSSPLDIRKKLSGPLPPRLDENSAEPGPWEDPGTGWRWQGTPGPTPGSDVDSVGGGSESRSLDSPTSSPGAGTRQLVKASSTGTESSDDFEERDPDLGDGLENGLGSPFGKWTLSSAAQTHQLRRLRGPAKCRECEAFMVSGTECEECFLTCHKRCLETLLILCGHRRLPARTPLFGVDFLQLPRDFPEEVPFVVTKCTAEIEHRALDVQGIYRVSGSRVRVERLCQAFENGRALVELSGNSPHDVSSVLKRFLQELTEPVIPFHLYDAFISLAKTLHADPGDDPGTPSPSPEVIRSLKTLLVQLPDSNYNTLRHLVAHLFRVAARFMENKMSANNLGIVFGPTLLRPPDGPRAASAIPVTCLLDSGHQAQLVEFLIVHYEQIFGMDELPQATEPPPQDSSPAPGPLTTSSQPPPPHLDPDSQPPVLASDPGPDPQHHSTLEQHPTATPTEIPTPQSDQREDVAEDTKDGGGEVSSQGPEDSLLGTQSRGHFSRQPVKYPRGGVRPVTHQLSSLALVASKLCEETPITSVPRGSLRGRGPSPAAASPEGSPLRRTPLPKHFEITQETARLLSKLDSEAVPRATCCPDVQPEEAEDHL
inactive: [1] 0.023 | [2] -0.04 | [3] -0.04 | [4] -0.018 | [5] 0.054

GYPA, A0A2R8Y7F9
inactive: [1] -0.088 | [2] -0.151 | [5] -0.163

— the supplement of paper PMC10849652
